Reference: PubChem BioAssay
For some assays here: Potency and affinity values are given separately. Active and inactive are the calls of the source. Unless noted, how the calls were made is not given here.

Columns and labels:
[1] = antimalarial activity against Dd2 strain (AID 2302;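 active means growth inhibition above 50% at the single 2 µM test dose, taken to imply half-maximal potency below 2 µM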;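 further: 0% = DMSO untreated growth and 100% = chloroquine plus artemisinin killed control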); conditions: P. falciparum Dd2 in RBCs, LDH growth readout, 72 h; at 2 µM; active compounds read high
[2] = HepG2 cytotoxicity, primary screen, cytotoxicity control for P. falciparum antimalarial project, cell-based, ATP luminescence (AID 2303;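 active means inhibition above 50%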;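 further: 0% = DMSO wells and 100% = digitonin-killed cells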); conditions: HepG2 viability, 24-48 h, at 10 µM, active compounds read high
[3] = target: L-lactate dehydrogenase (Plasmodium falciparum (isolate CDC / Honduras)) (UniProt Q27743); assay: PfLDH activity inhibition – cell lysate, 3D7 strain, counter-screen for P. falciparum growth inhibition project (AID 2304);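 further: 0% = vehicle and 100% = reference inhibitor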; conditions: P. falciparum 3D7 crude extract, LDH APAD/NBT absorbance; at 2 µM; active compounds read high
L-lactate dehydrogenase (Plasmodium falciparum (isolate CDC / Honduras)), sequence (Q27743 whole entry, looked up): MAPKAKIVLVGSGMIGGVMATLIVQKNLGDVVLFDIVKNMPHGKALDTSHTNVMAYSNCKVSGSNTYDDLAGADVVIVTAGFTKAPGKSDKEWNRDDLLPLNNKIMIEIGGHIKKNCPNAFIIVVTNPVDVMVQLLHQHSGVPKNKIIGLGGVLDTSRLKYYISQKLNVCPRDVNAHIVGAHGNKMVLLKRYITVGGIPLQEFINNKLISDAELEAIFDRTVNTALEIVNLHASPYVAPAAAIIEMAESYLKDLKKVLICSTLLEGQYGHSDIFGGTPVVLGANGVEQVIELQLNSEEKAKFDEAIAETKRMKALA

[4] = inhibition of 3D7 malaria parasite growth – strain 3D7 (AID 2306);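 further: 0% = DMSO wells and 100% = chloroquine plus artemisinin control wells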; conditions: P. falciparum 3D7 erythrocytic growth, LDH absorbance, 72 h; at 2 µM; active compounds read high
[5] = target: Calcium-dependent protein kinase 1 (Plasmodium falciparum (isolate 3D7)) (UniProt P62344); assay: PfCDPK1 kinase inhibitors, biochemical, TCAMS library (AID 1159585; cut-off not given, nearly all actives have IC50 up to about 0.98 µM;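 further: inhibitors leave more ATP so luminescence rises with inhibition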); conditions: recombinant PfCDPK1, Kinase-Glo ATP depletion luminescence
Calcium-dependent protein kinase 1 (Plasmodium falciparum (isolate 3D7)), sequence (P62344 whole entry, looked up): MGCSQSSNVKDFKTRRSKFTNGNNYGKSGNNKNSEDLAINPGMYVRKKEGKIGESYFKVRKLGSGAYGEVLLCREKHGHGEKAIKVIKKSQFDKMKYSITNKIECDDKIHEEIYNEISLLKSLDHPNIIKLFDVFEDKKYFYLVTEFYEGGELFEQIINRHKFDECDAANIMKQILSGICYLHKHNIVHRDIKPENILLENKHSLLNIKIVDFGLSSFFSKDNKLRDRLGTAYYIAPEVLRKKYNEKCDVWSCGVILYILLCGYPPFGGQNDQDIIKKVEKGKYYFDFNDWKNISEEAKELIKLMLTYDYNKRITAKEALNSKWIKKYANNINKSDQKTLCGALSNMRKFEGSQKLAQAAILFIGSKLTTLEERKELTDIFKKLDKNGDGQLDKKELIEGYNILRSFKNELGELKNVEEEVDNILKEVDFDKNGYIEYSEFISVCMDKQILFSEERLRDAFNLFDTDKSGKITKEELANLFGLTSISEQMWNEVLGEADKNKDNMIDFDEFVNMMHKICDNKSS

[6] = target: Plasmodium falciparum protein kinase 6 (PK6, PF3D7_1337100) (UniProt Q8IDW1); assay: PfPK6 kinase inhibitors, biochemical, TCAMS library (AID 1159586); conditions: recombinant PfPK6, Kinase-Glo ATP depletion luminescence
Plasmodium falciparum protein kinase 6 (PK6, PF3D7_1337100), sequence (Q8IDW1 1-305): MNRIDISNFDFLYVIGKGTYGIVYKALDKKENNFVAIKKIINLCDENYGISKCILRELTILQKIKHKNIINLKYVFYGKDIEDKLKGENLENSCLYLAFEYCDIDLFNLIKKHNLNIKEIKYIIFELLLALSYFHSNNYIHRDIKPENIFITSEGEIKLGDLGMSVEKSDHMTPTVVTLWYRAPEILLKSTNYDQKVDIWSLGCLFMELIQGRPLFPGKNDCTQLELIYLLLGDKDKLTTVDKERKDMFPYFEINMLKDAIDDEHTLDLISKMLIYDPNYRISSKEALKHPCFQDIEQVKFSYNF

[7] = target: Protein kinase 7 (PK7), Plasmodium falciparum 3D7 (PF3D7_0213400) (UniProt Q7YTF7); assay: inhibition of Plasmodium PK7 catalytic activity – biochemical, TCAMS antimalarial set, Kinase-Glo luminescence (AID 1159587); conditions: recombinant PfPK7, Kinase-Glo ATP depletion luminescence
Protein kinase 7 (PK7), Plasmodium falciparum 3D7 (PF3D7_0213400), sequence (Q7YTF7 1-343): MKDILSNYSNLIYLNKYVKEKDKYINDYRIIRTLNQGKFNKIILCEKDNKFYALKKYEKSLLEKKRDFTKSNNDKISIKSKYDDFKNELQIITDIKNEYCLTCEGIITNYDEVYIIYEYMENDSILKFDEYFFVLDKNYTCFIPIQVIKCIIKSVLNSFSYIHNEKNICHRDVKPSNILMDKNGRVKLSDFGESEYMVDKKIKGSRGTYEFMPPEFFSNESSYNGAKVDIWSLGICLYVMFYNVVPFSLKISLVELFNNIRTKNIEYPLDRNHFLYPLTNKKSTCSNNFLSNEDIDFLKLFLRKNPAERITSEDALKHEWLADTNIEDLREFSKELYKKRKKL

[8] = target: Calcium-dependent protein kinase 4 (Plasmodium falciparum (isolate 3D7)) (UniProt Q8IBS5); assay: PfCDPK4 kinase inhibitors, biochemical, TCAMS library (AID 1159588; cut-off not given, nearly all actives have IC50 up to about 0.91 µM); conditions: recombinant PfCDPK4, Kinase-Glo ATP depletion luminescence
Calcium-dependent protein kinase 4 (Plasmodium falciparum (isolate 3D7)), sequence (Q8IBS5 whole entry, looked up): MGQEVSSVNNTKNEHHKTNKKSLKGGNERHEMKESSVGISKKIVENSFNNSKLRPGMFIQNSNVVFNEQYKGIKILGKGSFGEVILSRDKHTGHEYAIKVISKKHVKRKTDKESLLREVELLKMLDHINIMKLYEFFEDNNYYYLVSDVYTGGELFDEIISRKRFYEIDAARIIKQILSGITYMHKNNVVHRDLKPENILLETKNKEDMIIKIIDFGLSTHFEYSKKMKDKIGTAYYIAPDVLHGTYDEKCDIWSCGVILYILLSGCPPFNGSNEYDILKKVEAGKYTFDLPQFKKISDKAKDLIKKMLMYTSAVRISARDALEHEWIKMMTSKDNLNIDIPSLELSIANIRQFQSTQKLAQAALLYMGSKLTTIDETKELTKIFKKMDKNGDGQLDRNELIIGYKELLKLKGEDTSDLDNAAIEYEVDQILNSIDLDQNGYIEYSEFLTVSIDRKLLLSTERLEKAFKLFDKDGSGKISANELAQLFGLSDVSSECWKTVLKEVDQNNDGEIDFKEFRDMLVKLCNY

O=C1C[C@@H]([S@@](=O)Cc2nccs2)N1CCOCCCCCCc1ccc(Cl)cc1
inactive: growth inhibition [1] 0% | inhibition [2] -4% | inhibition [3] 1% | outcome [5] | outcome [6] | outcome [7] | outcome [8]
active: growth inhibition [4] 91%

COC(=O)c1cccc(CNCc2ccc(-c3ccc(-c4nc5ccccc5[nH]4)s3)cc2)c1
inactive: inhibition [2] 20% | inhibition [3] 4% | outcome [5] | outcome [6] | outcome [7] | outcome [8]
active: growth inhibition [1] 79% | growth inhibition [4] 100%

COc1ccccc1C1CCN(C2CCC(NC(=O)/C=C/c3cc(C(F)(F)F)cc(C(F)(F)F)c3)CC2)CC1 (stereo not given)
active: growth inhibition [4] 92%
inactive: growth inhibition [1] 21% | inhibition [2] 31% | inhibition [3] -4% | outcome [5] | outcome [6] | outcome [7] | outcome [8]

Nc1nc2c(cnn2CCCCCCCP(=O)(O)O)c(=O)[nH]1
inactive: inhibition [2] -3% | inhibition [3] 4% | outcome [5] | outcome [6] | outcome [7] | outcome [8]
active: growth inhibition [1] 91% | growth inhibition [4] 94%

CCC(C)NC(=O)Nc1cccc(-c2cccc(-c3nc4c(C)cccc4[nH]3)c2)c1 (stereo not given)
inactive: growth inhibition [1] 27% | inhibition [2] 3% | inhibition [3] 5% | outcome [5] | outcome [6] | outcome [7] | outcome [8]
active: growth inhibition [4] 101%

Cc1ccc(NC(=O)N2CCCN(CCCCCNC(=O)/C=C/c3ccc(Cl)c(Cl)c3)CC2)cc1
inactive: growth inhibition [1] 2% | inhibition [2] 12% | inhibition [3] -6% | outcome [5] | outcome [6] | outcome [7] | outcome [8]
active: growth inhibition [4] 99%

Fc1ccc2nc(Nc3nc(-c4ccccn4)cs3)sc2c1
inactive: inhibition [2] 42% | inhibition [3] 3% | outcome [5] | outcome [6] | outcome [7] | outcome [8]
active: growth inhibition [1] 100% | growth inhibition [4] 102%

NC(N)=Nc1nc(-c2cc(NC(=O)C(F)(F)F)cc([N+](=O)[O-])c2)cs1
active: growth inhibition [1] 51% | growth inhibition [4] 98%
inactive: inhibition [2] 7% | inhibition [3] 5% | outcome [5] | outcome [6] | outcome [7] | outcome [8]

CC(C)CCNc1nc2ccccc2nc1Nc1cccc(C(F)(F)F)c1
active: growth inhibition [1] 99% | growth inhibition [4] 98%
inactive: inhibition [2] 12% | inhibition [3] 1% | outcome [5] | outcome [6] | outcome [7] | outcome [8]

CC(C)[C@H](NC(=O)c1ccc(O)c(-c2ccc(Cl)c(Cl)c2)c1)C(=O)NC1CCCCCC1
active: growth inhibition [1] 99% | growth inhibition [4] 99%
inactive: inhibition [2] -4% | inhibition [3] -2% | outcome [5] | outcome [6] | outcome [7] | outcome [8]

CC(C)c1ccc(NC(=O)NCCCC2CCCN(CCCCCNC(=O)/C=C/c3ccc(Cl)c(Cl)c3)C2)cc1 (stereo not given)
active: growth inhibition [4] 90%
inactive: growth inhibition [1] 42% | inhibition [2] 25% | inhibition [3] -2% | outcome [5] | outcome [6] | outcome [7] | outcome [8]

Cc1cc(N[C@@H](Cc2ccccc2)C(=O)NC2CCCC2)nc(NCC2CCCCC2)n1
inactive: inhibition [2] 18% | inhibition [3] 4% | outcome [5] | outcome [6] | outcome [7] | outcome [8]
active: growth inhibition [1] 96% | growth inhibition [4] 101%

CCc1cn2c3c(cc(C(=O)N[C@@H](Cc4ccccc4)[C@H](O)CNCCOC)cc13)N(C)S(=O)(=O)CC2
active: growth inhibition [1] 56% | growth inhibition [4] 98%
inactive: inhibition [2] 7% | inhibition [3] -9% | outcome [5] | outcome [6] | outcome [7] | outcome [8]

COc1ccc2ncc(F)c(CCN3CCC(NCc4cc(Br)c5c(c4)OCCO5)CC3)c2n1
active: growth inhibition [1] 94% | growth inhibition [4] 100%
inactive: inhibition [2] 26% | inhibition [3] -2% | outcome [5] | outcome [6] | outcome [7] | outcome [8]

O=C(Nc1nc2ccc(Cl)cc2s1)c1csnn1
active: growth inhibition [1] 99% | growth inhibition [4] 96%
inactive: inhibition [2] 15% | inhibition [3] 3% | outcome [5] | outcome [6] | outcome [7] | outcome [8]

Cc1ccc(NC(=O)c2ccc(NCCCN3CC(C)CC(C)C3)c([N+](=O)[O-])c2)cc1F (stereo not given)
active: growth inhibition [1] 85% | growth inhibition [4] 101%
inactive: inhibition [2] 18% | inhibition [3] -8% | outcome [5] | outcome [6] | outcome [7] | outcome [8]

COc1cc(-c2cc(-c3ccc(S(C)(=O)=O)cc3)cnc2N)ccc1O
inactive: inhibition [2] 37% | inhibition [3] -2% | outcome [5] | outcome [6] | outcome [7] | outcome [8]
active: growth inhibition [1] 97% | growth inhibition [4] 97%

Cc1cccc2[nH]c(-c3ccc(-c4ccc(NC(=O)CN5CCN(C)CC5)cc4)cc3)nc12
inactive: inhibition [2] 29% | inhibition [3] 1% | outcome [5] | outcome [6] | outcome [7] | outcome [8]
active: growth inhibition [1] 83% | growth inhibition [4] 100%

Cc1ccccc1C1CCN(C2CCC(NC(=O)c3cc(-c4ccccc4)oc3C)CC2)CC1 (stereo not given)
active: growth inhibition [4] 100%
inactive: growth inhibition [1] 32% | inhibition [2] 46% | inhibition [3] 0% | outcome [5] | outcome [6] | outcome [7] | outcome [8]

Cc1nnsc1C(=O)Nc1cccc(-c2ccc(-c3nc4c(C)cccc4[nH]3)s2)c1
active: growth inhibition [4] 100%
inactive: growth inhibition [1] 44% | inhibition [2] 46% | inhibition [3] 4% | outcome [5] | outcome [6] | outcome [7] | outcome [8]

Cc1cccc2[nH]c(-c3ccc(-c4ccc(CN5CCN(CC6CCCN(C)C6)CC5)cc4)s3)nc12 (stereo not given)
active: growth inhibition [1] 99% | inhibition [2] 63% | growth inhibition [4] 101%
inactive: inhibition [3] -3% | outcome [5] | outcome [6] | outcome [7] | outcome [8]

FC(F)(F)c1ccc(CNC2CCN(CC3CCCCC3)CC2)cc1
inactive: growth inhibition [1] 5% | inhibition [2] 4% | inhibition [3] -4% | outcome [5] | outcome [6] | outcome [7] | outcome [8]
active: growth inhibition [4] 87%

Cn1c(=O)c2cc(C(=O)NCCCN3CCCCCC3)sc2c2ccccc21
active: growth inhibition [1] 99% | growth inhibition [4] 99%
inactive: inhibition [2] 32% | inhibition [3] 0% | outcome [5] | outcome [6] | outcome [7] | outcome [8]

CCOc1ccc2c(NN=Cc3ccc(F)cc3)cc(C)nc2c1
inactive: inhibition [2] 22% | inhibition [3] -3% | outcome [5] | outcome [6] | outcome [7] | outcome [8]
active: growth inhibition [1] 99% | growth inhibition [4] 101%

Cc1ccc(NS(=O)(=O)c2ccc(C(C)N3CCC(N4CCCCC4)CC3)cc2)cc1C (stereo not given)
active: growth inhibition [1] 82% | inhibition [2] 66% | growth inhibition [4] 97%
inactive: inhibition [3] -2% | outcome [5] | outcome [6] | outcome [7] | outcome [8]

O=C(NC(CCCN1CCC2(CC1)OCc1ccccc12)c1ccc(Cl)c(Cl)c1)c1cc(C(F)(F)F)cc(C(F)(F)F)c1 (stereo not given)
active: growth inhibition [1] 99% | inhibition [2] 55% | growth inhibition [4] 100%
inactive: inhibition [3] 5% | outcome [5] | outcome [6] | outcome [7] | outcome [8]

Cc1nc(-c2ccc3c(c2)CCN(CCC2CCC(NC(=O)c4cc5cccc(Cl)c5[nH]4)CC2)CC3)no1 (stereo not given)
active: growth inhibition [4] 100%
inactive: growth inhibition [1] 46% | inhibition [2] 36% | inhibition [3] 2% | outcome [5] | outcome [6] | outcome [7] | outcome [8]

O=C(Nc1ccncc1)c1cc(C(=O)Nc2ccncc2)cc([N+](=O)[O-])c1
inactive: inhibition [2] 1% | inhibition [3] -3% | outcome [5] | outcome [6] | outcome [7] | outcome [8]
active: growth inhibition [1] 50% | growth inhibition [4] 100%

O=C(O)C[C@H](NC(=O)CCCNC(=O)c1cccc(-c2ccc(Cl)c(Cl)c2)c1)C(=O)O
inactive: growth inhibition [1] -4% | inhibition [2] 5% | inhibition [3] -3% | outcome [5] | outcome [6] | outcome [7] | outcome [8]
active: growth inhibition [4] 91%

COc1c(I)cc(Cc2cnc(N)nc2N)cc1I
inactive: growth inhibition [1] 0% | inhibition [2] 5% | inhibition [3] -8% | outcome [5] | outcome [6] | outcome [7] | outcome [8]
active: growth inhibition [4] 91%

O=C(c1ccc(-c2cccc(-c3nc4ccc(C(F)(F)F)cc4[nH]3)c2)cc1)N1CCCCC1CN1CCC(O)C1 (stereo not given)
active: growth inhibition [1] 98% | growth inhibition [4] 100%
inactive: inhibition [2] 29% | inhibition [3] -11% | outcome [5] | outcome [6] | outcome [7] | outcome [8]

CCOC(=O)[C@H](Cc1cccc2ccccc12)NC(=O)[C@H](CCC(=O)OC(C)(C)C)NC(=O)c1ccc(N(C)Cc2cnc3nc(N)nc(N)c3n2)cc1
inactive: inhibition [3] -2% | outcome [5] | outcome [6] | outcome [7] | outcome [8]
active: growth inhibition [1] 96% | inhibition [2] 66% | growth inhibition [4] 93%

CC(C)COc1ccc(Cl)cc1Cc1ccc(-c2nc3c(F)cccc3[nH]2)o1
inactive: growth inhibition [1] 47% | inhibition [2] 15% | inhibition [3] -1% | outcome [5] | outcome [6] | outcome [7] | outcome [8]
active: growth inhibition [4] 98%

N#Cc1ccc(N2CCN(Cc3cccc(-c4ccc(-c5nc6ccc(C(F)(F)F)cc6[nH]5)s4)c3)CC2)nc1
active: growth inhibition [1] 52% | growth inhibition [4] 96%
inactive: inhibition [2] 31% | inhibition [3] -4% | outcome [5] | outcome [6] | outcome [7] | outcome [8]

CCCOc1cc(O)c(-c2n[nH]c(C)c2Oc2ccccc2)cc1CC
active: growth inhibition [4] 91%
inactive: growth inhibition [1] 46% | inhibition [2] -14% | inhibition [3] 1% | outcome [5] | outcome [6] | outcome [7] | outcome [8]

CS(=O)(=O)c1cccc(-c2cnc(N)c3cc(-c4ccc(F)cc4)ccc23)c1
inactive: growth inhibition [1] 33% | inhibition [2] 28% | inhibition [3] 4% | outcome [5] | outcome [6] | outcome [7] | outcome [8]
active: growth inhibition [4] 91%

CCN(CC)CCCCOc1ccc2c(c1)C(=O)c1cc(OCCCCN(CC)CC)ccc1-2
inactive: growth inhibition [1] 44% | inhibition [2] 24% | inhibition [3] -6% | outcome [5] | outcome [6] | outcome [7] | outcome [8]
active: growth inhibition [4] 102%

Nc1cc(-c2cc3c(OCc4ccccc4)cccc3[nH]2)ccn1
inactive: growth inhibition [1] 15% | inhibition [2] 23% | inhibition [3] 4% | outcome [5] | outcome [6] | outcome [7] | outcome [8]
active: growth inhibition [4] 85%

Cc1cc([N+](=O)[O-])ccc1NC(=O)Nc1cccc(C(F)(F)F)c1
inactive: inhibition [2] 15% | inhibition [3] -1% | outcome [5] | outcome [6] | outcome [7] | outcome [8]
active: growth inhibition [1] 100% | growth inhibition [4] 102%

COc1ccc(-c2ccc(NC(=O)c3cccs3)cc2)cc1CN1CCCN(C)CC1
active: growth inhibition [4] 100%
inactive: growth inhibition [1] 30% | inhibition [2] 31% | inhibition [3] 4% | outcome [5] | outcome [6] | outcome [7] | outcome [8]
